# Measured values from article PMC7819943, “Rice protein-binding microarrays: a tool to detect cis-acting elements near promoter regions in rice”.
# In all, about 39,000 sequences were measured (“fluorescence intensity (a.u.)”: median about 4,300, highest 2% from about 39,000 on). The sample holds the highest values, similar sequences and a random draw of the others, so the mix is not that of the screen.
# Molecular target: T1, OsSMF1 (Oryza sativa, UniProt Q6ZLB0 1-436)
# T1 sequence: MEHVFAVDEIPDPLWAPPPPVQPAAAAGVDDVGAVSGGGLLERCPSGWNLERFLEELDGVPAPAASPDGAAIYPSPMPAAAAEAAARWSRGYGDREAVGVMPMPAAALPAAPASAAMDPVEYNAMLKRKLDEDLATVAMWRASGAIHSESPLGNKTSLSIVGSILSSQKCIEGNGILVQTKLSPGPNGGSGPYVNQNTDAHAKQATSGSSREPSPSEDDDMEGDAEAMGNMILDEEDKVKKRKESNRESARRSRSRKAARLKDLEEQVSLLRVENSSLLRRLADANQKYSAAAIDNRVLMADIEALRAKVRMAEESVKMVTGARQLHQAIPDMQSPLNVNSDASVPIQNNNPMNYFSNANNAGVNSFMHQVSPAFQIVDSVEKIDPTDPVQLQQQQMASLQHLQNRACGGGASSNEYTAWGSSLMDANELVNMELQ
# Experiment: protein-binding microarray (RPBM); PBS, 2% BSA, 51.3 ng/ul salmon testes DNA, 50 uM zinc acetate, 200 nM TF, 25 C, 1 h; high values mean tight binding
# Settings: protein: recombinant; tags: N-terminal polyhistidine and DsRed monomer fusion (pET32a); chain copies: 2; label: CyDye5-dUTP incorporated in the synthesized complementary strand; 3' TTTTT single-stranded linker to array surface; dsDNA, one strand shown
# Procedure, shortened: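 The binding signal is fluorescence intensity per feature, in arbitrary units, read on an Axon 4000B scanner. Polyhistidine- and DsRed-tagged transcription factors (N-terminal fusions) from E. coli BL21-CodonPlus were purified on Ni–NTA and applied at 200 nM for 1 h at 25 °C to a double-stranded, BSA-blocked custom Agilent array in buffer with 50 µM zinc acetate.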
row,Sequence,binding signal
1,CCGCCGTGAAGCACACCACCACCAACCCCATCGCTCCCTCCGGAGTCACCTAGTGCAG,64500 fluorescence intensity (a.u.)
2,AATAGTAGGCTATAAGCCGGCTAAATGCTGAGGTGGAGGACGGAGTCACCTAGTGCAG,5420 fluorescence intensity (a.u.)
3,CCTGCAGCCAGGTCCTCGTATCATAGATGACGACGACTTCCGGAGTCACCTAGTGCAG,4660 fluorescence intensity (a.u.)
4,TGTAAACTTTTATGATCATTTAGGAGCTCTGGACAGTAATCGGAGTCACCTAGTGCAG,18200 fluorescence intensity (a.u.)
5,ACCAAAGTTGGTACAAGTGTATAATCAGAATGGGAGAGCGCGGAGTCACCTAGTGCAG,21600 fluorescence intensity (a.u.)
6,AAGAACGCCTTCGCGTGGGCCGCCGTCATCGGGATGTGGACGGAGTCACCTAGTGCAG,3220 fluorescence intensity (a.u.)
7,GCAGCGCCATGAAAGCGCATGGCATGCATGCACTGCACTGCGGAGTCACCTAGTGCAG,3520 fluorescence intensity (a.u.)
8,GCTCGCCTTTTATCGCAGCCAAAGCCATGAAATTTCCCCACGGAGTCACCTAGTGCAG,27500 fluorescence intensity (a.u.)
9,TTCATTCCCAAATGCCACCCGGGCCCACATGTCAGCCTCACGGAGTCACCTAGTGCAG,4670 fluorescence intensity (a.u.)
10,CTTGTGGCCCATTAATGGCTCGCGTCGGCCTAATTTTGTGCGGAGTCACCTAGTGCAG,4450 fluorescence intensity (a.u.)
11,CATTCCCCTCTCCCCAATTTACCATACACACATGGATGTACGGAGTCACCTAGTGCAG,3640 fluorescence intensity (a.u.)
12,ATAAATACCGCGATAACCTCCTTAAATTCAAATAAATTTACGGAGTCACCTAGTGCAG,54800 fluorescence intensity (a.u.)
13,GACCCTGCCGCCCTCCATTTGGGCGGCAAGCTGACGTGGCCGGAGTCACCTAGTGCAG,32700 fluorescence intensity (a.u.)
14,CAGTTCTTAAACTTGTAAAGTTGTGTCATATACCACATTACGGAGTCACCTAGTGCAG,39600 fluorescence intensity (a.u.)
15,ACCTCTGGTAGCAGCAGCAGCTCGCACGCAGCTCATCGTGCGGAGTCACCTAGTGCAG,40700 fluorescence intensity (a.u.)
16,TGAGTGAATACACAGTACTATGACGACGATAAGGTTGGGGCGGAGTCACCTAGTGCAG,32700 fluorescence intensity (a.u.)
17,GCGGGCGCACGGGTGGGTGGTGTTCTGGGGCGGAGGCAGCCGGAGTCACCTAGTGCAG,3310 fluorescence intensity (a.u.)
18,CTGCCGGTGGACGGCGGCGGAGAGCTGACTAGCCGAGCCGCGGAGTCACCTAGTGCAG,3520 fluorescence intensity (a.u.)
19,AAATTTAAGAATTTTCGGATGCACTTAAAGAAGGACAAGTCGGAGTCACCTAGTGCAG,11000 fluorescence intensity (a.u.)
20,GGGCCCCACAACCACCCCATAAATAAAGCAACACAACAACCGGAGTCACCTAGTGCAG,53000 fluorescence intensity (a.u.)
21,TCTGACGGGCGATGACGACGACGACGGTGCAAAAGCCTGACGGAGTCACCTAGTGCAG,3310 fluorescence intensity (a.u.)

row,Sequence,binding signal
1,CCTACCACTGTTGAGTAACCACGTCTTTCGACGTATGCAGCGGAGTCACCTAGTGCAG,6930 fluorescence intensity (a.u.)
2,CGCTGTGTATATATGTGCAGGTCCATCCATGAGAGGTTGACGGAGTCACCTAGTGCAG,34900 fluorescence intensity (a.u.)
3,AAACATTATTAAATAGGTGTATGAATGACAGTCATACTTGCGGAGTCACCTAGTGCAG,3490 fluorescence intensity (a.u.)
4,GTCGGATCCCCGCGCAATCATACACACGTGTCGCCGTCGCCGGAGTCACCTAGTGCAG,8730 fluorescence intensity (a.u.)
5,AGTATGCTTTTCTTAACGATGACGTCAGCATACACCTCGGCGGAGTCACCTAGTGCAG,45200 fluorescence intensity (a.u.)
6,ATGATGATGATCCTGATCCTGATCTTCCTCCTCGATCGACCGGAGTCACCTAGTGCAG,42700 fluorescence intensity (a.u.)
7,TCAGGATGACTCGAAGTCGAATCCGCGTAATACGCTGGCGCGGAGTCACCTAGTGCAG,3370 fluorescence intensity (a.u.)
8,ATTTGGTATGACTTGGCTTCAAACCAAGATGGTCCGGAGTCGGAGTCACCTAGTGCAG,5390 fluorescence intensity (a.u.)
9,AAACTTATTTGGCCATGGTGTCATCGGGGTTGGCGTTTAGCGGAGTCACCTAGTGCAG,3860 fluorescence intensity (a.u.)
10,AAACACGCGGCATGGCGTGCCGCGATGCAGTCGGAGATGGCGGAGTCACCTAGTGCAG,48600 fluorescence intensity (a.u.)
11,ACTTAATAAAATCAAACGTCACAGTTCCGTACTTTTCAGTCGGAGTCACCTAGTGCAG,35900 fluorescence intensity (a.u.)
12,GACTCCCGCGTGCTCGCCGCGCCGCCCACCGTCACCGCCTCGGAGTCACCTAGTGCAG,3230 fluorescence intensity (a.u.)
13,ATAGAGATCACAGTCACACACATATGGCCTGTGCATTTACCGGAGTCACCTAGTGCAG,3720 fluorescence intensity (a.u.)
14,GCATGGTGGCGGCGGGAAGGAGGAGTGGGGCGGCGGGTGCCGGAGTCACCTAGTGCAG,3770 fluorescence intensity (a.u.)
15,CAAGAGAAAATAGCCAAAATAATAGCAGTAAGAACACAATCGGAGTCACCTAGTGCAG,15400 fluorescence intensity (a.u.)
16,AGCTTCGCACTGGGCACGTGTGCCTGTGTGTGGGAGTCAGCGGAGTCACCTAGTGCAG,4070 fluorescence intensity (a.u.)
17,CAGTGCCGACTGCCGAGGCAGAGAGGCAGACAAAGTGACACGGAGTCACCTAGTGCAG,54900 fluorescence intensity (a.u.)
18,ACGGATTCCTGTTAATAGAGTGTTTCCGTAATATGTGGCACGGAGTCACCTAGTGCAG,3820 fluorescence intensity (a.u.)
19,GCTCCTCCCGTGCCGCCGCCGTCTCGCGCCAGTGCGTCTCCGGAGTCACCTAGTGCAG,3330 fluorescence intensity (a.u.)
20,GACGATCAAGATCGACACGACCAACGTGGCATGTTGCGTACGGAGTCACCTAGTGCAG,9470 fluorescence intensity (a.u.)
21,TTGTTCCTTGCTAATATATTGACGTGTAATTCTTTTATGCCGGAGTCACCTAGTGCAG,9690 fluorescence intensity (a.u.)
